Test results from ChEMBL document CHEMBL1961873, “Compounds: GSK PKIS; Assays: Nanosyn kinase panel” (2012).
Values joined by “and” are separate entries in the source; they are usually repeats but may differ in a detail not shown here. Equal entries are not always repeated.

Legend:
[1] = target: Serine/threonine-protein kinase pim-2 (Homo sapiens) (UniProt Q9P1W9); settings: at 1 µM;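 further: each value is a mean of the inhibition measurements against the kinase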
[2] = target: Serine/threonine-protein kinase pim-3 (Homo sapiens) (UniProt Q86V86); settings: at 0.1 µM
[3] = target: Serine/threonine-protein kinase pim-3 (Homo sapiens) (UniProt Q86V86); settings: at 1 µM
[4] = target: T1, MAP kinase-activated protein kinase 5 (Homo sapiens) (UniProt Q8IW41); settings: at 0.1 µM
T1 sequence (whole entry): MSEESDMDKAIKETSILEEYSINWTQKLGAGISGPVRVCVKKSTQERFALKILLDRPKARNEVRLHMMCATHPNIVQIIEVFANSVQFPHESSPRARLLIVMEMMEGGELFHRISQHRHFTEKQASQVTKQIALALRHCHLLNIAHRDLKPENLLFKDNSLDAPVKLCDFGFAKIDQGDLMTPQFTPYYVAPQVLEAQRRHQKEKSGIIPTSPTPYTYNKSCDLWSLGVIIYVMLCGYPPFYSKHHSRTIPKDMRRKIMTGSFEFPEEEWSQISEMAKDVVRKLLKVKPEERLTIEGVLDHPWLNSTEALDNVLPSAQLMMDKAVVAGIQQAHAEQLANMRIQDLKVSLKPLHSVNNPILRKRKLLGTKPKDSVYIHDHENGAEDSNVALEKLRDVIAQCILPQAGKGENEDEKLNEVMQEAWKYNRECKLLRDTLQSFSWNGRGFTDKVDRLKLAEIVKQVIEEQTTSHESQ

[5] = target: T1, MAP kinase-activated protein kinase 5 (Homo sapiens); settings: at 1 µM
[6] = target: Serine/threonine-protein kinase SIK1 (Homo sapiens) (UniProt P57059); settings: at 0.1 µM
Sequence of Serine/threonine-protein kinase SIK1 (Homo sapiens) (P57059 whole entry): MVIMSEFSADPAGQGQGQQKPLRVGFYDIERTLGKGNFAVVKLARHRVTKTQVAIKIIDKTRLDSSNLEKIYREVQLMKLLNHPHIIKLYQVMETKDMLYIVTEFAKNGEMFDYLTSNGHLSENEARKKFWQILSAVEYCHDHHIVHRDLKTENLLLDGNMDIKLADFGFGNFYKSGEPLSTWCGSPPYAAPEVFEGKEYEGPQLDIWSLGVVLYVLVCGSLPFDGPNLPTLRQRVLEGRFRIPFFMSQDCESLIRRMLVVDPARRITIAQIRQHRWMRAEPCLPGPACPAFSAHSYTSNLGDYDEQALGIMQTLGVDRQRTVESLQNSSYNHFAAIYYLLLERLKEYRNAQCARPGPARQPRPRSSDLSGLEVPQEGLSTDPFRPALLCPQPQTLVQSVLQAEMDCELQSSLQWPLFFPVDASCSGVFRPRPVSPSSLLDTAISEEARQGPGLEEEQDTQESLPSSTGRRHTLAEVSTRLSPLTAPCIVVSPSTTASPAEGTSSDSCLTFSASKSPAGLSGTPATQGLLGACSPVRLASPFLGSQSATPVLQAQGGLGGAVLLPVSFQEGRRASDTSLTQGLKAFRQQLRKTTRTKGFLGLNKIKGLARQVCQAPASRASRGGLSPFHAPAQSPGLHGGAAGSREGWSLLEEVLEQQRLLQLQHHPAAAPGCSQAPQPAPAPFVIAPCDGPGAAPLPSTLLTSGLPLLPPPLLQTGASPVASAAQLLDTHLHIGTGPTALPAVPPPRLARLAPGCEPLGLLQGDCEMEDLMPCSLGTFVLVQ

[7] = target: Serine/threonine-protein kinase SIK1 (Homo sapiens) (UniProt P57059); settings: at 1 µM
[8] = target: Serine/threonine-protein kinase SIK2 (Homo sapiens) (UniProt Q9H0K1); settings: at 0.1 µM
Sequence of Serine/threonine-protein kinase SIK2 (Homo sapiens) (Q9H0K1 whole entry, looked up): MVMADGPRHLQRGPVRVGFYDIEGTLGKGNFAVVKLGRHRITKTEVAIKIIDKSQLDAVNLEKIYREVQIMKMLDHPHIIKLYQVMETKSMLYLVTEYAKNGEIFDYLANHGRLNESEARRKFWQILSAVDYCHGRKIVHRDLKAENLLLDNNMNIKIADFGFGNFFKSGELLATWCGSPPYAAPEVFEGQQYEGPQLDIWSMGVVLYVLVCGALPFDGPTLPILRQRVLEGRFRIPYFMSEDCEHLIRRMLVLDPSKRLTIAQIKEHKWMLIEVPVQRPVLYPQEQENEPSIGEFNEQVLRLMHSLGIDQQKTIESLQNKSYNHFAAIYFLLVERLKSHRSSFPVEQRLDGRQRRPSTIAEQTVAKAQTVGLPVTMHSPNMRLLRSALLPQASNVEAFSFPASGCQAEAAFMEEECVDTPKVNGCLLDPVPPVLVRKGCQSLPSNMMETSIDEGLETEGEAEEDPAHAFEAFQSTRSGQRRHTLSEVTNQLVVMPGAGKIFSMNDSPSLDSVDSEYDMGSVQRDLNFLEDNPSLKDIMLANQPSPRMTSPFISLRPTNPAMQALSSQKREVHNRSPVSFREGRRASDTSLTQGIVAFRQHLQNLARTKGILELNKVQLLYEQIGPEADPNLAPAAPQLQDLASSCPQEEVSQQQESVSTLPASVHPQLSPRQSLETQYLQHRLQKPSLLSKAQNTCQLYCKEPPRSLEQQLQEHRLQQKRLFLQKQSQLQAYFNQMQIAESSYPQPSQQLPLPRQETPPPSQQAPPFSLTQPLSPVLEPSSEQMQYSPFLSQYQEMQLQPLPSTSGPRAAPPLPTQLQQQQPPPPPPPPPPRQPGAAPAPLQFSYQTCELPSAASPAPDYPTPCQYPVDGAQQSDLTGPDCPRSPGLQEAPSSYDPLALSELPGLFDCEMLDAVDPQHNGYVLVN

[9] = target: Serine/threonine-protein kinase SIK2 (Homo sapiens) (UniProt Q9H0K1); settings: at 1 µM
[10] = target: T2, Serine/threonine-protein kinase TBK1 (Homo sapiens) (UniProt Q9UHD2); settings: at 0.1 µM
T2 sequence (whole entry): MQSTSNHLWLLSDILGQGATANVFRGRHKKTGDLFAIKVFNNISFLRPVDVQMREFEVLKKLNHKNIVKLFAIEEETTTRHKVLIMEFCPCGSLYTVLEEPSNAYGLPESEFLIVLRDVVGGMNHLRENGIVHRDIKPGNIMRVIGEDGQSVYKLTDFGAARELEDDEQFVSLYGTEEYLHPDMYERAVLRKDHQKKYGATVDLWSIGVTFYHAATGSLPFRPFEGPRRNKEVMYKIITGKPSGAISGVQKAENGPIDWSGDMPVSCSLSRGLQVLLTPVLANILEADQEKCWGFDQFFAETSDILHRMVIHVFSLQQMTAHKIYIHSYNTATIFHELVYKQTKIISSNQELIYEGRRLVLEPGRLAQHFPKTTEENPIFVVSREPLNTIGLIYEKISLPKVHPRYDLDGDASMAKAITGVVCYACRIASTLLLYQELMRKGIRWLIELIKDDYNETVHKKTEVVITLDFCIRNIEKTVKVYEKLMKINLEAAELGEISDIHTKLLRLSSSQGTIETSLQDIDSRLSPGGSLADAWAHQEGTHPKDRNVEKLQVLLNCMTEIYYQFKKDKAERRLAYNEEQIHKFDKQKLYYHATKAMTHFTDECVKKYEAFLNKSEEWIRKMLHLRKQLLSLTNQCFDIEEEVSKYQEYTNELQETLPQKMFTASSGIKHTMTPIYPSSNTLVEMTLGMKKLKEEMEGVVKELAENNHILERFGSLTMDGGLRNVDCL

[11] = target: T2, Serine/threonine-protein kinase TBK1 (Homo sapiens); settings: at 1 µM
[12] = target: T3, Testis-specific serine/threonine-protein kinase 1 (Homo sapiens) (UniProt Q9BXA7); settings: at 0.1 µM
T3 sequence (whole entry): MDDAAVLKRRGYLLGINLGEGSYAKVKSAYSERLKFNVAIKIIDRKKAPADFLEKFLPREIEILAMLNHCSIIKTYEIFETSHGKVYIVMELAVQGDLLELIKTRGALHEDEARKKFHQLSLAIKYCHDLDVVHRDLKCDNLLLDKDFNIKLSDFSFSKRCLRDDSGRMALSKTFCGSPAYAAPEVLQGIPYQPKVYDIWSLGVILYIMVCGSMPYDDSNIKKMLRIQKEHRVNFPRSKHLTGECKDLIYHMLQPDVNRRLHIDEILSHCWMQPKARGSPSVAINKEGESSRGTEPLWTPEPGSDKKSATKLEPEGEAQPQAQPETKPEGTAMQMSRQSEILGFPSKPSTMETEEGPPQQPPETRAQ

[13] = target: T3, Testis-specific serine/threonine-protein kinase 1 (Homo sapiens); settings: at 1 µM
[14] = target: T4, Testis-specific serine/threonine-protein kinase 2 (Homo sapiens) (UniProt Q96PF2); settings: at 0.1 µM
T4 sequence (whole entry): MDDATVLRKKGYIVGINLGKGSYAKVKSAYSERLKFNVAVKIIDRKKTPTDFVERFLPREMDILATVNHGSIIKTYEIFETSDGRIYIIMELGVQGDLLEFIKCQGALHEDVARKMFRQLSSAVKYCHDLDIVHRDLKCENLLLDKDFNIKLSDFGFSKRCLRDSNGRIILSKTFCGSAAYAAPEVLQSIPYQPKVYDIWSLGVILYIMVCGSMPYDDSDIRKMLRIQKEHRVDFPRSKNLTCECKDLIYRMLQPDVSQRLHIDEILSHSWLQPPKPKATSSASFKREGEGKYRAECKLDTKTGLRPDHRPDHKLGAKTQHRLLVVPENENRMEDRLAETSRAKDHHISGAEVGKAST

[15] = target: T4, Testis-specific serine/threonine-protein kinase 2 (Homo sapiens); settings: at 1 µM
[16] = target: Casein kinase I isoform alpha (Homo sapiens) (UniProt P48729); settings: at 0.1 µM
Sequence of Casein kinase I isoform alpha (Homo sapiens) (P48729 2-337 limits assumed): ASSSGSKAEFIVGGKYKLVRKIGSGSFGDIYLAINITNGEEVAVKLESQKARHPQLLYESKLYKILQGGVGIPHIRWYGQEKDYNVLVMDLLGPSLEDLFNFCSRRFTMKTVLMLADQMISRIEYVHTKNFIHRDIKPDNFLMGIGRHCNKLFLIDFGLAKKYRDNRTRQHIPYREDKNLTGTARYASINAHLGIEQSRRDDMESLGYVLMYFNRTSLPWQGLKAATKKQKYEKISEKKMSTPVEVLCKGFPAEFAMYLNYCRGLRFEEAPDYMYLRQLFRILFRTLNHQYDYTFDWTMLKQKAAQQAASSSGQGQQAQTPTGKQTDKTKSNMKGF

[17] = target: Casein kinase I isoform alpha (Homo sapiens) (UniProt P48729); settings: at 1 µM
[18] = target: Casein kinase I isoform gamma-1 (Homo sapiens) (UniProt Q9HCP0); settings: at 0.1 µM
Sequence of Casein kinase I isoform gamma-1 (Homo sapiens) (Q9HCP0 whole entry, looked up, canonical isoform): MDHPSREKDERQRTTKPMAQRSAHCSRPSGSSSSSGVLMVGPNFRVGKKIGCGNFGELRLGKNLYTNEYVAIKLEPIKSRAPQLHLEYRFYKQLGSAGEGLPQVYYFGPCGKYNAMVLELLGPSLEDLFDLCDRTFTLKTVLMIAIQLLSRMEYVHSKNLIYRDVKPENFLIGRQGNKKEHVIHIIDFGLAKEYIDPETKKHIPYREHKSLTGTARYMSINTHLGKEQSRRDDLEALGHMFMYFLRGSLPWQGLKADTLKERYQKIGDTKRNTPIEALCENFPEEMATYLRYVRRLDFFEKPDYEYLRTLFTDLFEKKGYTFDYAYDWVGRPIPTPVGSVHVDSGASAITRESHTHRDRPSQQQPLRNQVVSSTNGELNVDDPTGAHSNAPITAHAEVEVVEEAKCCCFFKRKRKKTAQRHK

[19] = target: Casein kinase I isoform gamma-1 (Homo sapiens) (UniProt Q9HCP0); settings: at 1 µM
[20] = target: Casein kinase I isoform gamma-2 (Homo sapiens) (UniProt P78368); settings: at 0.1 µM;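 further: values are mean inhibition figures reported as part of the GSK PKIS dataset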
Sequence of Casein kinase I isoform gamma-2 (Homo sapiens) (P78368 whole entry, looked up, canonical isoform): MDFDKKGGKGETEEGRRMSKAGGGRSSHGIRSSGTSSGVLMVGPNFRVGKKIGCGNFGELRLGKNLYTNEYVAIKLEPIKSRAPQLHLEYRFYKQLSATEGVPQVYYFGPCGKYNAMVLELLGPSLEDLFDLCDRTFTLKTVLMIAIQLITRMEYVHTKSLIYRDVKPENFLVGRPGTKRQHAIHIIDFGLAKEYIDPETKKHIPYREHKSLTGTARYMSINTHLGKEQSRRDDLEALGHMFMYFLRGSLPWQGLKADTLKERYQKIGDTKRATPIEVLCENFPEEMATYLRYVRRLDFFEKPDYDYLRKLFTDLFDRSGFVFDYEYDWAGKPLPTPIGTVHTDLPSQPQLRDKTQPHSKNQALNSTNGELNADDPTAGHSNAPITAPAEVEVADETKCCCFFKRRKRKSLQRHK

Sequence of Serine/threonine-protein kinase pim-2 (Homo sapiens) (Q9P1W9 whole entry, looked up): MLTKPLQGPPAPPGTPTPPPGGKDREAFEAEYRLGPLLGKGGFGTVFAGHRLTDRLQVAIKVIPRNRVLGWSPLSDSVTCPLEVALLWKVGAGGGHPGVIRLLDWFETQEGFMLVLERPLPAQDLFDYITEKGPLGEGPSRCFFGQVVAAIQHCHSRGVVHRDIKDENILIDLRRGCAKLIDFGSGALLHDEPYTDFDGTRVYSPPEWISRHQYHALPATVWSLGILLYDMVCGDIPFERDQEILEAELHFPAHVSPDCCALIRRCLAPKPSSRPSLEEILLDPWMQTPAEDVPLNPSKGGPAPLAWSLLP

N#Cc1cccc(Nc2ncc(-c3ccccc3)o2)c1
inhibition [1]: 0.47%
inhibition [2]: 0.1%
inhibition [3]: 2.79%
inhibition [4]: 1.22%
inhibition [5]: 2.58%
inhibition [6]: 1.14%
inhibition [7]: 4%
inhibition [8]: 1.76%
inhibition [9]: 4.74%
inhibition [10]: 1.05%
inhibition [11]: 3.86%
inhibition [12]: 3.9%
inhibition [13]: 5.55%
inhibition [14]: 2.41%
inhibition [15]: 4.88%
inhibition [16]: 1.55%
inhibition [17]: 0.38%
inhibition [18]: 1.61%
inhibition [19]: 3.03%
inhibition [20]: 1.82%

CS(=O)(=O)Nc1ccc(-c2cc(-c3ccccc3)cc(C(N)=O)c2N)cc1
inhibition [1]: 0.82%
inhibition [2]: 0.62%
inhibition [3]: 1.22%
inhibition [4]: 0.73%
inhibition [5]: 3.19%
inhibition [6]: 1.69%
inhibition [7]: 7.99%
inhibition [8]: -1.02%
inhibition [9]: 3.58%
inhibition [10]: 1.82%
inhibition [11]: 2.08%
inhibition [12]: 2.3%
inhibition [13]: 2.85%
inhibition [14]: 0.46%
inhibition [15]: 1.61%
inhibition [16]: 0.02%
inhibition [17]: 2.47%
inhibition [18]: 0.73%
inhibition [19]: 0.84%
inhibition [20]: 0.2%

CN(c1ccc(NC(=O)NCCN2CCOCC2)cc1)c1ccnc(Nc2ccc(CS(C)(=O)=O)cc2)n1
inhibition [1]: 0.65%
inhibition [2]: 0.45%
inhibition [3]: 2%
inhibition [4]: 1.83%
inhibition [5]: 3.14%
inhibition [6]: 2.8%
inhibition [7]: 17.4%
inhibition [8]: 9.27%
inhibition [9]: 11.2%
inhibition [10]: 1.55%
inhibition [11]: 4.49%
inhibition [12]: 4.48%
inhibition [13]: 5.87%
inhibition [14]: 4.78%
inhibition [15]: 3.15%
inhibition [16]: 1.71%
inhibition [17]: 2.52%
inhibition [18]: 2.63%
inhibition [19]: 3.24%
inhibition [20]: 3.34%

O=C(O[C@H]1CN[C@H](C#Cc2cc3ncnc(Nc4ccc(OCc5cccc(F)c5)c(Cl)c4)c3s2)C1)N1CCOCC1
inhibition [1]: 0.28%
inhibition [2]: 0.37%
inhibition [3]: 1.35%
inhibition [4]: 2.46%
inhibition [5]: 4.32%
inhibition [6]: 2.74%
inhibition [7]: 9.18%
inhibition [8]: 8.56%
inhibition [9]: 11.1%
inhibition [10]: 1.96%
inhibition [11]: 2.81%
inhibition [12]: 4.44%
inhibition [13]: 7.27%
inhibition [14]: 3.43%
inhibition [15]: 5.27%
inhibition [16]: 2.97%
inhibition [17]: 4.43%
inhibition [18]: 4.56%
inhibition [19]: 5.41%
inhibition [20]: 4.99%

Nc1ncnc2occ(-c3ccc(NC(=O)Nc4cc(C(F)(F)F)ccc4F)cc3)c12
inhibition [1]: 0.09% and 1.14%
inhibition [2]: 0.34% and 0.04%
inhibition [3]: -1.35% and 1.44%
inhibition [4]: -0.03% and -0.81%
inhibition [5]: -1.65% and -0.72%
inhibition [6]: 5.31% and -3.84%
inhibition [7]: 6.74% and 3.25%
inhibition [8]: 6.29% and -4.61%
inhibition [9]: 1.48% and -6.22%
inhibition [10]: 0.47% and 0.44%
inhibition [11]: 6.12% and 3.01%
inhibition [12]: 0.74% and -0.54%
inhibition [13]: -2.13% and 0.25%
inhibition [14]: 0.34% and -1.88%
inhibition [15]: -2.39% and -1.51%
inhibition [16]: -0.66% and -1.83%
inhibition [17]: 4.18% and -1.62%
inhibition [18]: 1.37% and -1.43%
inhibition [19]: 5.11% and 0.87%
inhibition [20]: 0.83% and -2.39%

CNC(=O)c1cncc(/C=C/c2ccccc2C)c1
inhibition [1]: 1.06%
inhibition [2]: -0.06%
inhibition [3]: 5.04%
inhibition [4]: 1.79%
inhibition [5]: 3.16%
inhibition [6]: 10%
inhibition [7]: 39.5%
inhibition [8]: 9%
inhibition [9]: 18.5%
inhibition [10]: 2.9%
inhibition [11]: 6.39%
inhibition [12]: 4.49%
inhibition [13]: 5.13%
inhibition [14]: 3.39%
inhibition [15]: 2.6%
inhibition [16]: 1.22%
inhibition [17]: 5.05%
inhibition [18]: 2.73%
inhibition [19]: 3.62%
inhibition [20]: 2.46%

FC(F)(F)CNc1nccc(-c2cnn3ncccc23)n1
inhibition [1]: 1.1%
inhibition [2]: -0.3%
inhibition [3]: 1.93%
inhibition [4]: 1.14%
inhibition [5]: 0.15%
inhibition [6]: 2.46%
inhibition [7]: 1.86%
inhibition [8]: -0.9%
inhibition [9]: 0.27%
inhibition [10]: 1.42%
inhibition [11]: 0.21%
inhibition [12]: 3.33%
inhibition [13]: 2.64%
inhibition [14]: -0.54%
inhibition [15]: -0.28%
inhibition [16]: 3.2%
inhibition [17]: 23.5%
inhibition [18]: 2.54%
inhibition [19]: 6.11%
inhibition [20]: 3.35%
